The source of these data is PubChem BioAssay AID1345085 (National Center for Advancing Translational Sciences (NCATS), 2018).

Records with an inconclusive call do not appear. Values without a mark were called inactive. Active and inactive are the calls of the source. Calls come from the whole dose curve; as a rule, active = well fitted cell-killing curve with a large enough effect; inconclusive = small, poorly fitted or top-dose-only effect, or effect the other way; inactive = no such curve, though single readings can be large or run the other way.
% is set by controls: 0 for no effect and ±100 for the full control effect; potency is the fitted concentration of half-maximal effect.

In this assay the test system is Es-2. The experiment in a line: Confirmatory qHTS for gynecologic anti-cancer compounds from libraries of approved drugs and bioactive compounds. Note: nearly all actives have a fitted effect of over 55% in size. The settings on record: gynecologic cancer cell panel viability, ATPlite luminescence, 48 h; series mostly up to 57.6 µM; activity change, negative = viability loss: at the top concentration. The procedure, abridged: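 1,000 cells/well; 16 h pre-incubation 37 C, 5% CO2; pin-transferred cpd in DMSO, 11 conc (1:3), 57.5 uM–0.977 nM; 48 h; ATPlite, 15 min RT; luminescence → IC50.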
For the compound `Cc1ccc(C(=O)Nc2ccc(CN3CCN(C)CC3)c(C(F)(F)F)c2)cc1C#Cc1cnc2cccnn12`, the Potency was 6.11 µM (active).
On the same count and under the same terms, the result for `CCCCc1oc2ccccc2c1C(=O)c1cc(I)c(OCCN(CC)CC)c(I)c1` reads 70.8 µM (active).
For `Cc1cc(Nc2cc(N3CCN(C)CC3)nc(/C=C/c3ccccc3)n2)n[nH]1`, the Potency is 24.3 µM (active).
On to `COc1cc(Nc2c(C#N)cnc3cc(OCCCN4CCN(C)CC4)c(OC)cc23)c(Cl)cc1Cl`, for which the Potency is 21.7 µM (active).
`CN(C)CC/C=C1\c2ccccc2COc2ccccc21`: the “activity change, negative = viability loss” value is 14.1%.
Take `CC(C)[C@@H](CS(=O)(=O)C(C)C)N1C(=O)[C@@](C)(CC(=O)O)C[C@H](c2cccc(Cl)c2)[C@H]1c1ccc(Cl)cc1`: the “activity change, negative = viability loss” value was 20.7%.
On to `Nc1ccccc1NC(=O)c1ccc(CNC(=O)OCc2cccnc2)cc1`, for which the Potency is 7.69 µM (active).
Still for that read-out and setting: the result for `CN(C)C/C=C/C(=O)Nc1cc2c(Nc3ccc(F)c(Cl)c3)ncnc2cc1OC1CCOC1` (configuration not stated) reads 15.3 µM (active); that for `COCCOc1nc(-c2ccc(Cl)c(Cl)c2)n(-c2ccc(NC(=O)CCl)cc2)n1`, 5.44 µM (active).
On the same count and under the same terms, under `COc1cc(-c2nn(C3CCC(N4CCN(C(C)=O)CC4)CC3)c3ncnc(N)c23)ccc1NC(=O)c1cc2ccccc2n1C` (configuration not stated) stands 30.6 µM (active); under `CCCCc1oc2ccc(NS(C)(=O)=O)cc2c1C(=O)c1ccc(OCCCN(CCCC)CCCC)cc1`, 24.3 µM (active).
As to `CN(C[C@@H]1COCCO1)S(=O)(=O)Nc1ccc2ccc3ncc(-c4cnn(C)c4)cc3c(=O)c2c1`, the “activity change, negative = viability loss” value is 13.7%.
Turning to `N=C(N)c1ccc(OCCCCCOc2ccc(C(=N)N)cc2)cc1`, the “activity change, negative = viability loss” value is -18.9%.
Regarding `CCCC(Nc1nc(-c2ccc(NC(=O)NCC)c(OC)c2)ncc1C)c1cccnc1` (configuration not stated), the Potency is 0.193 µM (active).
Same read-out and setting: under `COc1cc(N2CCC(N3CCN(C)CC3)CC2)ccc1Nc1ncc(Cl)c(Nc2ccccc2S(=O)(=O)C(C)C)n1` stands 24.3 µM (active).
On to `COc1ccc2cc3[n+](cc2c1OC)CCc1cc2c(cc1-3)OCO2`, for which the “activity change, negative = viability loss” value is -17.3%.
With `Cn1cnc([N+](=O)[O-])c1Sc1ncnc2nc[nH]c12`, the Potency is 15.3 µM (active).
On the same count and under the same terms, under `CN(C)CCC(CSc1ccccc1)Nc1ccc(S(=O)(=O)NC(=O)c2ccc(N3CCN(Cc4ccccc4-c4ccc(Cl)cc4)CC3)cc2)cc1[N+](=O)[O-]` (configuration not stated) stands 4.85 µM (active); under `CC(C)n1nc(-c2cc3cc(O)ccc3[nH]2)c2c(N)ncnc21`, 4.85 µM (active).
On the same count and under the same terms, under `O=c1c(-c2ccc(O)cc2)coc2cc(O)cc(O)c12` stands 17.2 µM (active); under `COc1cc(F)c(F)c(Nc2ccc(I)cc2F)c1NS(=O)(=O)C1(CC(O)CO)CC1` (configuration not stated), 3.85 µM (active).
For the compound `CCOC(=O)C1=C(C)NC2=C(C(=O)CC(C)(C)C2)C1c1ccc(-c2ccccc2)cc1` (configuration not stated), the “activity change, negative = viability loss” value was -4.79%.
Same read-out and setting: the result for `Cc1nc(N)ncc1-c1nc(N2CCOCC2)c2sc(C(C)(C)O)cc2n1` reads -16.4%.
With `CC(=O)O[C@H]1C(=O)[C@@]2(C)[C@H]([C@H](OC(=O)c3ccccc3)[C@]3(O)C[C@H](OC(=O)[C@H](O)[C@@H](NC(=O)c4ccccc4)c4ccccc4)C(C)=C1C3(C)C)[C@]1(OC(C)=O)CO[C@@H]1C[C@@H]2O`, the Potency was 0.0819 µM (active).
With `Cc1csc(NC(=O)c2sc3nc4c(c(C(F)(F)F)c3c2N)CCC4)n1`, the Potency is 2.17 µM (active).
Still for that read-out and setting: under `CC(C)n1c(/C=C/[C@@H](O)C[C@@H](O)CC(=O)O)c(-c2ccc(F)cc2)c2ccccc21` stands 5.44 µM (active).
On to `O=c1c2ccccc2nc2n1CCc1c-2[nH]c2ccccc12`, for which the “activity change, negative = viability loss” value was -0.16%.
As to `COC(C)(C)CCn1nc(Nc2c(C)cccc2C)c2cnc(Nc3ccc(OCCN4CCCC4)c(F)c3)nc21`, the “activity change, negative = viability loss” value was -21%.
On to `O=C(/C=C/c1cccc(S(=O)(=O)Nc2ccccc2)c1)NO`, for which the Potency is 2.98 µM (active).
Same read-out and setting: under `CNc1nccc(-c2cccnc2Oc2cc(C(=O)Nc3cccc(C(F)(F)F)c3)ccc2C)n1` stands 6.11 µM (active).
Take `CNCc1ccc(-c2[nH]c3cc(F)cc4c3c2CCNC4=O)cc1`: the “activity change, negative = viability loss” value is -16.9%.
For the compound `Cc1cc(C(C)Nc2ccccc2C(=O)O)c2nc(N3CCOCC3)cc(=O)n2c1` (configuration not stated), the “activity change, negative = viability loss” value is -20.9%.
In the case of `C[C@]12CCC(=O)C=C1CC[C@@H]1[C@@H]2[C@@H](O)C[C@@]2(C)[C@H]1CC[C@]2(O)C(=O)CO`, the “activity change, negative = viability loss” value was -15.4%.
In the case of `COc1cc2c(NC3CCN(C(C)C)CC3)nc(C3CCCCC3)nc2cc1OCCCN1CCCC1`, the Potency was 12.2 µM (active).
In the case of `Nc1ncnc2c1ncn2[C@@H]1O[C@H](CO)C[C@H]1O`, the “activity change, negative = viability loss” value was 0.037%.
Consider `O=C1c2c(O)ccc(O)c2C(=O)c2c(NCCNCCO)ccc(NCCNCCO)c21`, for which the Potency was 0.968 µM (active).
For `COc1cc2c(Oc3ccc(-c4cnc(Nc5ccc(F)cc5)n(C)c4=O)cc3F)ccnc2cc1OCCCN1CCOCC1`, the “activity change, negative = viability loss” value was -8.74%.
